This is a sample that favours compounds with a hit; in the whole collection about 0.45% have one here.
BCR signal inh: chronic active BCR signaling inhibition. ABC-DLBCL IkBa-CBG/CBR reporter, luminescence ratio, 4 h. Potency, µM (top dose mostly 46.1 µM), hits mostly inhibitors. 0.05% of 340,000 active; active = well fitted inhibition curve with a large enough effect in the signal ratio, with a control signal flat, not every such curve was filed as active; inconclusive = small, poorly fitted or top-dose-only effect, or effect the other way, or a change in a side signal; the % refers to the signal ratio
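TMD8 human ABC-DLBCL cells with doxycycline-inducible IκBα–green luciferase fusion and unfused red luciferase, in 0.5% FBS medium; compounds up to 46 uM, 4 h at 37C. Green/red luminescence ratio, filter-overlap corrected, fitted to concentration-response curves.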
PGK inhibitor: inhibitors of T. brucei phosphoglycerate kinase | P07378 | PGK/GAPDH coupled, Kinase-Glo luminescence, 60 min | Potency, µM (titrated, usually from 57.5 µM), most hits filed as inhibitors | 0.043% of 380,000 active; note: nearly all actives have a fitted effect of over 60% in size
Target sequence (P07378 whole entry, looked up): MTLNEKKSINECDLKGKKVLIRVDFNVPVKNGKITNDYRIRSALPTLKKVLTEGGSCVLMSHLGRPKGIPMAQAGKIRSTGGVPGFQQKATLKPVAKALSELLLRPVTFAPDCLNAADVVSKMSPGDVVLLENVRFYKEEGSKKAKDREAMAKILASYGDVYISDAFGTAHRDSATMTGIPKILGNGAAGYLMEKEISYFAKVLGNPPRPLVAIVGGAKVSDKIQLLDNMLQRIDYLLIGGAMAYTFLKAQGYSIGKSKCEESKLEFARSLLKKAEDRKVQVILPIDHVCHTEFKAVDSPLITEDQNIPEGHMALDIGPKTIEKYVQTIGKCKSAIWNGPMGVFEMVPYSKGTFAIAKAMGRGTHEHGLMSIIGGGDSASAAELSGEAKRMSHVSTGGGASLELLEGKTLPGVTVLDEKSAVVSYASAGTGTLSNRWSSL
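Luminescent ATP detection (Kinase-Glo Plus) follows a 60-minute room-temperature incubation, with wells lacking PGK as controls. Buffer: 100 mM TEA (pH 7.6), 5 mM MgCl2, 0.01% Tween-20. Coupling enzyme GAPDH (100 nM final) supplies unstable 1,3-BPG in-well.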
B2AR arrestin: recruits beta-arrestin to the human beta2-adrenergic receptor | Potency, µM (titrated, usually from 46.1 µM), most hits filed as activators | AID 492947 | 0.02% of 330,000 active | beta-arrestin recruitment to beta2AR, cell-based reporter; note: nearly all actives have a fitted effect of over 65% in size
Pin1 inh: inhibitors of human Pin1 | 0.009% of 390,000 active | AID 504891 | Potency, µM (top dose mostly 115 µM), actives largely listed as inhibitors | Pin1 FP peptide displacement, HiFluor488, 10 min; active = well fitted inhibition curve with a large enough effect in the polarisation, with a control signal flat, not every such curve was filed as active; inconclusive = small, poorly fitted or top-dose-only effect, or effect the other way, or a change in a side signal; inactive = no such curve, though single readings can be large or run the other way; the % refers to the polarisation
Target sequence (Q13526 whole entry, looked up): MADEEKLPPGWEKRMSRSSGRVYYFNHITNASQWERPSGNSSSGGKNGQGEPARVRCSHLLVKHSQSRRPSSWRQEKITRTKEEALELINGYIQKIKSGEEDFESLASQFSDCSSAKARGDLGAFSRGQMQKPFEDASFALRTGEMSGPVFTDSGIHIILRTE
Apoferritin bind: candidate novel general anesthetic via apoferritin binding. P02791. 0.074% of 350,000 active. apoferritin/1-aminoanthracene competitive binding, fluorescence. Potency, µM (doses to about 77.5 µM), actives largely listed as inhibitors; note: nearly all actives have a fitted effect of over 20% in size
Target sequence (P02791 2-175 limits assumed): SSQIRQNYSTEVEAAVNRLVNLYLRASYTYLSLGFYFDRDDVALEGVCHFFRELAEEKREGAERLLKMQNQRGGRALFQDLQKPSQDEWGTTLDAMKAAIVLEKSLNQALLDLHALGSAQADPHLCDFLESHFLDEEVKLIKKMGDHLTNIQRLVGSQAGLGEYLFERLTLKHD
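Steps: apoferritin (10 uM) was premixed with half-saturated 1-AMA in PBS, compounds were pin-transferred, plates stood 10 min at room temperature, fluorescence was read at 380/535 nm, and curves were fitted with a Hill equation.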
FEN1 inh: blocks human flap endonuclease 1; Recombinant FEN1 flap cleavage, fluorescence, 15 min; P39748; AID 588795; Potency, µM (top dose mostly 114 µM), usual class: inhibitors; 0.35% of 390,000 active; note: nearly all actives have a fitted effect of over 65% in size
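Recombinant FEN1 (10 nM) was preincubated with pin-transferred compounds for 15 min at room temperature, then flap DNA substrate (50 nM final) was added. Plates were read at 0 and 15 min, and normalized concentration–response data were fitted to a four-parameter Hill equation.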
Hits are given with their value; i = inactive; ? = inconclusive; nt = no result shown; ! = not active in a repeat. Unless noted, calls come from the whole dose curve; as a rule, active = well fitted curve in the direction sought with a large enough effect; inconclusive = small, poorly fitted or top-dose-only effect, or another doubt; inactive = no such curve, though single readings can be large; an effect the other way counts as inactive or inconclusive.

SMILES | BCR signal inh | PGK inhibitor | B2AR arrestin | Pin1 inh | Apoferritin bind | FEN1 inh
CN(C)c1ccc(/C=C/c2cccc3cc4ccccc4nc23)cc1 | nt | nt | nt | nt | nt | 79µM
Cc1cc2c(s1)c1cnn(Cc3cc(C(F)(F)F)ccc3F)c(=O)c1n2C | nt | nt | nt | i | nt | nt
COC(=O)c1ccc2c(c1)C(C)(C)C(/C=C/c1ccc(O)cc1)=[N+]2C | ? | i | i | ? | i | 45µM
O=C(CNC(=O)c1cccc2ccccc12)OC(C(=O)Nc1cc(C(F)(F)F)ccc1Cl)c1ccccc1 (stereo not given) | nt | nt | nt | i | nt | nt
COc1cc(/C=C(\C#N)c2nc3ccccc3[nH]2)cc(OC)c1O | ? | i | i | ? | i | 40µM
O=C(CNc1ccc(C(F)(F)F)cc1[N+](=O)[O-])OCC(=O)c1ccccc1 | ? | i | i | i | 28µM | i
CC(=O)Nc1ccc2c(O)cc(S(=O)(=O)O)cc2c1 | nt | i | nt | ? | nt | ?
O=C(CNC(=O)c1ccc(Cl)cc1Cl)OCC(=O)c1ccc2c(c1)OCCO2 | i | i | i | i | 14µM | i
Cc1cc2c(s1)c1cnn(Cc3cc(Cl)ccc3F)c(=O)c1n2C | nt | nt | nt | i | nt | nt
O=C1CCc2cc(S(=O)(=O)Nc3cccc(B(O)O)c3)ccc2N1 | nt | nt | nt | i | nt | nt
CCN1CCN(Cc2ccc(NC(=O)c3ccc(C)c(NC(=O)c4cc(-c5ccc(Br)cc5)n[nH]4)c3)cc2C(F)(F)F)CC1 | ? | i | i | i | i | i
O=c1cc2oc3cc(O)c(O)cc3c(-c3ccccc3O)c-2cc1O | ? | ? | i | ? | i | 22µM
CCOc1ccc2nc(NS(=O)(=O)Cc3ccccc3)sc2c1 | 7.3µM | i | i | i | i | i
O=c1cc(-c2ccccc2O)oc2cc(O)ccc12 | nt | nt | nt | nt | i | nt
Cc1ccccc1OCCn1cnc2c(N)ncnc21 | 18µM | i | i | i | i | i
CN(C)c1ccc(/C=C/N2C=CCc3c2ccc2ccccc32)cc1 | nt | nt | nt | nt | nt | 11µM
Cc1ccc(C)c2c1NC(C(=O)O)C1CC=CC21 (stereo not given) | nt | nt | nt | nt | nt | 18µM
O=c1c2ccccc2nc2sc(NCc3ccc(Oc4ccccc4)cc3)nn12 | nt | nt | nt | i | nt | nt
CCCN(CCC)CCNC(=O)c1cc2c(-c3ccc(Cl)cc3)nn(C)c2s1 | i | i | i | i | i | ?
NS(=O)(=O)c1cccc(C(=O)NC2CCSc3ccccc32)c1 (stereo not given) | i | i | i | i | i | i
CCN1CCN(Cc2ccc(NC(=O)c3ccc(C)c(NC(=O)N4CCNC4=O)c3)cc2C(F)(F)F)CC1 | ? | 25µM! | i | i | i | i
COCCCNC(=O)c1cc2c(-c3cccc(OC)c3)nn(C)c2s1 | ? | i | i | i | i | i
CN(C)c1cccc(-c2nnc(N3CCC(C(N)=O)CC3)s2)c1 | nt | nt | nt | i | nt | nt
COc1ccc(CCNC(=O)COc2ccc([N+](=O)[O-])cc2)cc1 | i | i | i | i | i | i
O=C(O)c1cc(-c2ccco2)nc2ccc(Br)cc12 | ? | 28µM! | i | i | i | 13µM!
SMILES | BCR signal inh | PGK inhibitor | B2AR arrestin | Pin1 inh | Apoferritin bind | FEN1 inh
NC1=NC(=Nc2cccc(S(N)(=O)=O)c2)c2ccccc21 | i | i | i | i | i | i
O=C1c2cc(O)c(O)cc2OC(c2ccc(O)c(O)c2)C1O (stereo not given) | nt | i | nt | i | nt | 32µM
CSc1nc(N(C)CCO)c2sc3nc(-c4ccco4)c4c(c3c2n1)CCC4 | i | ? | i | nt | i | 45µM
COc1ccc2c(C)nc(Nc3nc(C)c(C)c(=O)[nH]3)nc2c1 | i | i | ? | i | i | 45µM
Cc1[nH]c2ccccc2c1/C=C/c1c(C)[nH]c2ccccc12 | nt | nt | nt | nt | nt | i
O=C(N/N=C/c1ccccn1)c1cc(-c2ccc3ccccc3c2)n[nH]1 | ? | i | i | ? | ? | 45µM
Cn1nnnc1Sc1ncnc2scc(-c3ccc(N)cc3)c12 | nt | nt | nt | i | nt | nt
COc1cc(OC)c(OC)cc1/C=C/c1cc[n+](C)c2ccccc12 | nt | nt | nt | nt | nt | 40µM
CC1=NN(C(N)=S)C(=O)C1N=Nc1ccccc1O (stereo not given) | i | i | i | i | i | i
S=C(NCCCc1cnc[nH]1)NCCN(Cc1ccc(Cl)c(Cl)c1)c1ccc(Br)cn1 | nt | nt | nt | i | nt | nt
Cc1ccc(-c2ccc(/C=N/NC(N)=S)o2)cc1 | 22µM | i | ? | i | i | i
COc1ccc(N(C(=O)c2ccc(C)cc2)S(=O)(=O)c2ccc(Cl)cc2)cc1 | nt | i | nt | i | i | i
O=C(O)C1Nc2ccc(Br)cc2C2C=CCC12 (stereo not given) | i | 32µM | i | nt | i | ?
COc1c(O)cc2c(c1O)[C@@H]1O[C@H](CO)[C@@H](O)[C@H](O)[C@H]1OC2=O | i | i | i | i | i | i
CCc1ccc(NC(=O)CC2C(=O)N(c3ccc(Cl)cc3)C(=O)N2C2CCCC2)cc1 (stereo not given) | nt | i | nt | ? | i | 40µM
N=c1c2c(ccn1-c1ccccc1)Oc1ccc3ccccc3c1C2c1ccccc1 (stereo not given) | nt | nt | nt | i | nt | nt
Cc1ccc2c(C)nc(Nc3nc(CSc4nnc(C)s4)cc(=O)[nH]3)nc2c1 | ? | i | i | i | i | ?
COc1ccc2c3c(cccc13)C(=O)CC2 | ? | i | i | nt | i | 50µM
O=C1CN(C(=O)COC(=O)c2cccs2)c2ccccc2N1 | i | i | i | i | nt | i
COc1cccc2c(C)nc(Nc3nc(CSc4nnc(C)s4)cc(=O)[nH]3)nc12 | i | i | i | ? | i | 50µM
N=c1c2c(ncn1-c1ccccc1)Oc1ccc3ccccc3c1C2c1ccc2c(c1)OCO2 (stereo not given) | nt | nt | nt | i | nt | nt
CC(=O)Nc1ccc(S(=O)(=O)N2CCN(S(=O)(=O)c3ccc4c(c3)OCCO4)CC2)cc1 | nt | nt | nt | i | nt | nt
ON=C1c2cc(OCCN3CCCCC3)ccc2-c2ccc(OCCN3CCCCC3)cc21 | i | i | i | i | i | 32µM
O=C(CSc1ccccc1Cl)c1ccco1 | i | i | i | i | 25µM | i
Cc1cc2c(s1)c1cnn(Cc3c(F)ccc(C)c3F)c(=O)c1n2C | nt | nt | nt | i | nt | nt
SMILES | BCR signal inh | PGK inhibitor | B2AR arrestin | Pin1 inh | Apoferritin bind | FEN1 inh
O=C(c1ccco1)N1CCN(C(=O)c2ccc(-c3ccc([N+](=O)[O-])cc3)o2)CC1 | i | i | i | nt | nt | 79µM
COc1ccc(OC)c(-c2csc(NC(=O)COC(=O)c3ccc(NC(=O)CC#N)cc3)n2)c1 | i | ? | i | i | nt | 79µM
O=c1c2ccccc2cnn1-c1nc2ccccc2[nH]1 | ? | 10µM | i | i | i | i
c1coc(-c2nnc(-c3ccco3)nn2)c1 | ? | ? | i | ? | i | 45µM
Cc1ccc2nc(Cl)c(/C=N/Nc3ccc(C(=O)O)cc3)cc2c1 | ? | i | i | i | i | 45µM
COc1ccc(-c2nn(C)c(=O)c3ccccc23)cc1CNS(C)(=O)=O | 18µM | i | i | i | i | i
Cc1cccc(NC(=O)COc2ccc(/C=C\c3[nH]c(=O)[nH]c(=O)c3[N+](=O)[O-])cc2)c1 | i | ? | i | ? | i | 45µM
Nc1cccc(S(=O)(=O)N2CCN(S(=O)(=O)c3ccc4c(c3)OCCO4)CC2)c1 | nt | nt | nt | i | nt | nt
